Test results reported in PubChem BioAssay (NCATS).
Records with an inconclusive call do not appear. The source made the active and inactive calls. Calls follow the shape of the dose curve; as a rule, active = well fitted cell-killing curve with a large enough effect; inconclusive = small, poorly fitted or top-dose-only effect, or effect the other way; inactive = no such curve, though single readings can be large or run the other way.

Assay: Quantitative highthroughput screen to assess conditional lethalithy of SEM cells grown in RPMI1640 with dialyzed fetal bovine serum (RPMI+ds) (AID 1963884); also: nearly all actives have a fitted effect of over 35% in size;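 as to viability: 100% = DMSO control wells and 0% = empty wells without cells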
Conditions: SEM B-ALL cells, RPMI+dialyzed FBS, CellTiter-Glo viability, 48 h; series mostly up to 45.8 µM; viability: at the top concentration
Procedure, shortened: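 Each medium arm—HPLM with 10% dialyzed FBS, or RPMI1640 with 5 mM glucose and 10% untreated or dialyzed FBS—was screened against an 11-point, 3-fold compound titration for 48 h at 37 °C, with CellTiter-Glo luminescence as endpoint.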
Potency is read from the fitted curve at half-maximal effect.

| Compound | Potency | viability |
| --- | --- | --- |
| CCN1CCC(n2cc(CNc3cc(Cl)c4ncc(C#N)c(Nc5ccc(F)c(Cl)c5)c4c3)nn2)CC1 | 13.2 µM (active) |  |
| O=C(Nc1ncc(-c2cc(C(F)F)nn2-c2c(Cl)cccc2Cl)s1)C1CC1 | 1.32 µM (active) |  |
| Clc1ccc(C(Cn2ccnc2)OCc2ccc(Sc3ccccc3)cc2)c(Cl)c1 (centres undefined) |  | 68.8% (inactive) |
| CO[C@@H]1[C@H](N(C)C(=O)c2ccccc2)C[C@H]2O[C@]1(C)n1c3ccccc3c3c4c(c5c6ccccc6n2c5c31)C(=O)NC4 | 0.743 µM (active) |  |
| O=C1c2c(O)ccc(O)c2C(=O)c2c(NCCNCCO)ccc(NCCNCCO)c21 | 0.332 µM (active) |  |
| CN1N=C(N)c2cn([C@@H]3O[C@H](COP(=O)(O)O)[C@@H](O)[C@@H]3O)c3ncnc1c23 | 0.0074 µM (active) |  |
| CC(C)C(=O)Nc1ccc([N+](=O)[O-])c(C(F)(F)F)c1 |  | 88.6% (inactive) |
| Cc1cc(-c2ccc(CC(=O)Nc3ccc(-c4cccnc4)cc3)cc2)ccn1 | 8.33 µM (active) |  |
| CCCCCCCCCCCC(CC1OC(=O)C1CCCCCC)OC(=O)C(CC(C)C)NC=O (centres undefined) | 11.8 µM (active) |  |
| COc1cc(OC)c(NC(=O)Nc2cc(C)on2)cc1Cl |  | 72.6% (inactive) |
| O=C(NCc1ccncc1)C12C[C@H]3C[C@@H](C1)CC(c1ccc(Cl)cc1)(C3)C2 | 13.2 µM (active) |  |
| O=c1c(O)c(-c2ccc(O)c(O)c2)oc2cc(O)ccc12 | 23.5 µM (active) |  |
| Cc1cc(Nc2cc(N3CCN(C)CC3)nc(Sc3ccc(NC(=O)C4CC4)cc3)n2)n[nH]1 | 0.332 µM (active) |  |
| O=C(O)CCCCC(CCSCc1ccccc1)SCc1ccccc1 (centres undefined) |  | 80.5% (inactive) |
